Inconclusive results are not listed. Calls of active or inactive are those of the source. Calls come from the whole dose curve; as a rule, active = well fitted curve in the direction sought with a large enough effect in the repeat runs; inconclusive = weak or mixed curves; inactive = no such curve, though single readings can be large; an effect the other way counts as inactive or inconclusive.
Experiments:
[1] = qHTS RealTime-Glo MT Cell Viability Assay in HepG2 cells - 24 hour (AID 1224867); note: nearly all actives have a fitted effect of over 50% in size
Outline: (§1)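 HepG2 cells (600/well) were dispensed with RealTime-Glo reagents, incubated 5 h at 37 °C, then treated with compounds in DMSO for up to 40 h. Nonlytic NanoLuc luminescence reflecting viable cells was read at each stated time point.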

[2] = qHTS RealTime-Glo MT Cell Viability Assay in HEK293 cells - 32 hour (AID 1224868); note: top concentration of the series differs between compounds; nearly all actives have a fitted effect of over 50% in size
Outline: (§2)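 HEK293 cells seeded with NanoLuc/prosubstrate reagent, rested 5 h at 37 C, then dosed and kept at 37 C up to 40 h. Nonlytic real-time luminescence from viable cells read at 0, 8, 16, 24, 32 and 40 h.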

[3] = A CellTox Green Cytotoxicity Assay to monitor cytotoxicity in HEK293 cells - 0 hour (AID 1224869); note: nearly all actives have a fitted effect of over 50% in size
Outline: (§3)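 Dead-cell fluorescence measured kinetically: asymmetric cyanine dye, HEK293, 600 cells/well, 5 h settle, 23 nL cpd/DMSO, 37 C, reads 0–40 h every 8 h.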

[4] = A CellTox Green Cytotoxicity Assay to monitor cytotoxicity in HEK293 cells - 40 hour (AID 1224871); note: nearly all actives have a fitted effect of over 45% in size
Outline: as §3

[5] = qHTS RealTime-Glo MT Cell Viability Assay in HEK293 cells - 16 hour (AID 1224872); note: top concentration of the series differs between compounds; nearly all actives have a fitted effect of over 50% in size
Outline: as §2

[6] = qHTS RealTime-Glo MT Cell Viability Assay in HepG2 cells - 8 hour (AID 1224873); note: nearly all actives have a fitted effect of over 55% in size
Outline: (§4)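 HepG2 cells mixed with RealTime-Glo MT reagents (NanoLuc plus cell-permeant prosubstrate) were seeded at 600 cells/well, incubated 5 h at 37 C/5% CO2, then pinned with compounds in DMSO; nonlytic luminescence tracked viability during 40 h treatment.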

[7] = A CellTox Green Cytotoxicity Assay to monitor cytotoxicity in HEK293 cells - 24 hour (AID 1224875); note: nearly all actives have a fitted effect of over 45% in size; note: potency is the fitted concentration of half-maximal effect; for activity change: series mostly up to about 77 µM
Outline: as §3

[8] = qHTS RealTime-Glo MT Cell Viability Assay in HepG2 cells - 32 hour (AID 1224877); note: nearly all actives have a fitted effect of over 55% in size
Outline: as §1

[9] = A CellTox Green Cytotoxicity Assay to monitor cytotoxicity in HepG2 cells - 24 hour (AID 1224878); note: nearly all actives have a fitted effect of over 45% in size; note: potency is the fitted concentration of half-maximal effect
Outline: (§5)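 First, HepG2 cells (600/well) mixed with reagent were plated; second, after 5 h at 37 C they received compounds via pintool; third, fluorescence was measured at 0 h through 40 h at 8 h intervals.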

[10] = A CellTox Green Cytotoxicity Assay to monitor cytotoxicity in HepG2 cells - 40 hour (AID 1224879); note: nearly all actives have a fitted effect of over 40% in size
Outline: as §5

[11] = qHTS RealTime-Glo MT Cell Viability Assay in HEK293 cells - 0 hour (AID 1224880); note: top concentration of the series differs between compounds; nearly all actives have a fitted effect of over 45% in size
Outline: (§6)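 600 HEK293 cells per well, dispensed already mixed with RealTime-Glo MT reagents. Compound dosing came 5 h later. The same wells were read for luminescence at 0, 8, 16, 24, 32 and 40 h of exposure at 37 C.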

[12] = A CellTox Green Cytotoxicity Assay to monitor cytotoxicity in HEK293 cells - 32 hour (AID 1224881); note: nearly all actives have a fitted effect of over 40% in size; note: potency is the fitted concentration of half-maximal effect
Outline: as §3

[13] = A CellTox Green Cytotoxicity Assay to monitor cytotoxicity in HepG2 cells - 0 hour (AID 1224882); note: nearly all actives have a fitted effect of over 35% in size; note: potency is the fitted concentration of half-maximal effect
Outline: as §5

[14] = A CellTox Green Cytotoxicity Assay to monitor cytotoxicity in HepG2 cells - 32 hour (AID 1224883); note: nearly all actives have a fitted effect of over 50% in size; note: potency is the fitted concentration of half-maximal effect
Outline: as §5

[15] = A CellTox Green Cytotoxicity Assay to monitor cytotoxicity in HEK293 cells - 8 hour (AID 1224884); note: nearly all actives have a fitted effect of over 35% in size; note: potency is the fitted concentration of half-maximal effect
Outline: as §3

[16] = qHTS RealTime-Glo MT Cell Viability Assay in HepG2 cells - 16 hour (AID 1224885); note: nearly all actives have a fitted effect of over 50% in size
Outline: as §1

[17] = qHTS RealTime-Glo MT Cell Viability Assay in HEK293 cells - 24 hour (AID 1224886)
Outline: as §2

[18] = qHTS RealTime-Glo MT Cell Viability Assay in HEK293 cells - 40 hour (AID 1224874); details: RealTime-Glo luminescence, stronger effect = lower value; note: nearly all actives have a fitted effect of over 50% in size
Outline: as §6

[19] = A CellTox Green Cytotoxicity Assay to monitor cytotoxicity in HepG2 cells - 16 hour (AID 1224876); note: nearly all actives have a fitted effect of over 45% in size; note: potency is the fitted concentration of half-maximal effect
Outline: as §5

[20] = qHTS RealTime-Glo MT Cell Viability Assay in HepG2 cells - 40 hour (AID 1224870); note: nearly all actives have a fitted effect of over 50% in size
Outline: as §4
% is set by controls: 0 for no effect and ±100 for the full control effect.

O=C(c1ccccc1)c1cccc(O)c1
inactive: outcome [1] | outcome [2] | outcome [3] | Potency [4] | outcome [5] | outcome [6] | Potency [7] | outcome [8] | Potency [9] | Potency [10] | Potency [11] | Potency [12] | Potency [13] | Potency [14] | Potency [15] | outcome [16] | outcome [17]

CCCCCCCCCCCBr
inactive: outcome [1] | outcome [2] | outcome [3] | Potency [4] | outcome [5] | outcome [6] | max response [18] -3.54% | Potency [7] | Potency [19] | outcome [8] | Potency [9] | Potency [10] | Potency [11] | Potency [12] | Potency [13] | Potency [14] | Potency [15] | outcome [16] | outcome [17]

O=C(O)/C=C(\CC(=O)O)C(=O)O
inactive: outcome [1] | outcome [2] | outcome [3] | Potency [4] | outcome [5] | outcome [6] | max response [18] 4.26% | Potency [19] | outcome [8] | Potency [9] | Potency [10] | Potency [11] | Potency [12] | Potency [13] | Potency [14] | Potency [15] | outcome [16] | outcome [17]

CC(C)C(C)C
inactive: outcome [1] | outcome [2] | outcome [20] | Potency [4] | outcome [5] | outcome [6] | max response [18] 5.69% | Potency [7] | Potency [19] | outcome [8] | Potency [9] | Potency [10] | Potency [11] | Potency [12] | Potency [13] | Potency [14] | Potency [15] | outcome [16] | outcome [17]

CCCCOCCCC
inactive: outcome [1] | outcome [2] | outcome [3] | outcome [20] | outcome [5] | outcome [6] | max response [18] 8.08% | Potency [19] | outcome [8] | Potency [9] | Potency [10] | Potency [11] | Potency [13] | Potency [14] | Potency [15] | outcome [16] | outcome [17]

C=CCCCCCCCCCCCCCC
inactive: activity change, negative = cytotoxicity [1] 0.31% [at 15.8 µM] | activity change, negative = cytotoxic [2] -0.171% [at 15.8 µM] | cytotoxicity [3] -0.258% [at 15.8 µM] | cytotoxicity increase [4] 0.351% [at 15.8 µM] | activity change, negative = cytotoxicity [5] -2.4% [at 15.8 µM] | viability change, negative = cytotoxic [6] 2.93% [at 15.8 µM] | max response [18] 0.625% | activity change [7] -0.0594% [at 15.8 µM, stronger effect = higher value] | cytotoxicity increase [19] 2.79% [at 15.8 µM] | activity change, negative = cytotoxic [8] -5.43% [at 15.8 µM] | cytotoxicity [9] 1.07% [at 15.8 µM] | cytotoxicity increase [10] -1.48% [at 15.8 µM] | activity change, negative = cytotoxicity [11] -0.897% [at 15.8 µM] | cytotoxicity increase [12] -0.422% [at 15.8 µM] | cytotoxicity [13] 7.56% [at 15.8 µM] | cytotoxicity increase [14] -0.009% [at 15.8 µM] | cytotoxicity increase [15] 2.81% [at 15.8 µM] | activity change, negative = cytotoxic [16] -0.802% [at 15.8 µM] | activity change, negative = cytotoxicity [17] -1.45% [at 15.8 µM]

CC(O)CCCCn1c(=O)c2c(ncn2C)n(C)c1=O (centres undefined)
inactive: outcome [1] | outcome [2] | outcome [3] | Potency [4] | outcome [5] | outcome [6] | max response [18] 0.953% | Potency [7] | Potency [19] | outcome [8] | Potency [9] | Potency [10] | Potency [11] | Potency [12] | Potency [13] | Potency [14] | Potency [15] | outcome [16] | outcome [17]

C=CCn1cc[n+](C)c1
inactive: outcome [1] | outcome [2] | outcome [3] | Potency [4] | outcome [5] | outcome [6] | max response [18] -3.76% | Potency [7] | Potency [19] | outcome [8] | Potency [10] | Potency [11] | Potency [12] | Potency [13] | Potency [14] | Potency [15] | outcome [16] | outcome [17]

COC(=O)N/N=C/c1c[n+]([O-])c2ccccc2[n+]1[O-]
inactive: outcome [1] | outcome [2] | outcome [3] | outcome [20] | outcome [5] | outcome [6] | max response [18] 5.36% | outcome [8] | Potency [11] | outcome [16] | outcome [17]
active: Potency [7] 21.3 µM | Potency [19] 23.9 µM | Potency [9] 23.9 µM | Potency [12] 21.3 µM | Potency [13] 23.9 µM | Potency [14] 23.9 µM | Potency [15] 23.9 µM

CCOCCOCCOC(C)=O
inactive: outcome [1] | outcome [2] | outcome [3] | Potency [4] | outcome [5] | outcome [6] | max response [18] 7.47% | Potency [7] | Potency [19] | outcome [8] | Potency [9] | Potency [10] | Potency [11] | Potency [12] | Potency [13] | Potency [14] | Potency [15] | outcome [16] | outcome [17]

CC(C)C[P+](C)(CC(C)C)CC(C)C
inactive: outcome [1] | outcome [2] | outcome [3] | outcome [20] | outcome [6] | max response [18] -17.7% | Potency [19] | outcome [8] | Potency [9] | Potency [10] | Potency [11] | Potency [13] | Potency [14] | Potency [15] | outcome [16] | outcome [17]

CCCCCCCC(=O)N(C)C
inactive: outcome [1] | outcome [2] | outcome [3] | Potency [4] | outcome [5] | outcome [6] | max response [18] 4.49% | Potency [7] | outcome [8] | Potency [11] | Potency [12] | Potency [13] | Potency [15] | outcome [16] | outcome [17]

CN1CCN(C(=O)C2CCCCC2)CC1
inactive: outcome [1] | outcome [2] | outcome [3] | Potency [4] | outcome [5] | outcome [6] | max response [18] 0.482% | Potency [7] | Potency [19] | outcome [8] | Potency [9] | Potency [10] | Potency [11] | Potency [12] | Potency [13] | Potency [14] | Potency [15] | outcome [16] | outcome [17]

CSC(=O)c1cccc2nnsc12
inactive: outcome [1] | outcome [2] | outcome [3] | Potency [4] | outcome [5] | outcome [6] | max response [18] -1.81% | Potency [19] | outcome [8] | Potency [9] | Potency [10] | Potency [11] | Potency [12] | Potency [13] | Potency [14] | Potency [15] | outcome [16] | outcome [17]

CC(C)(O)c1ccc(C(C)(C)O)cc1
inactive: outcome [1] | outcome [2] | outcome [3] | Potency [4] | outcome [6] | max response [18] 0.887% | Potency [7] | Potency [19] | outcome [8] | Potency [9] | Potency [10] | Potency [11] | Potency [12] | Potency [13] | Potency [14] | Potency [15] | outcome [16] | outcome [17]

Source: PubChem BioAssay (Tox21)
